Most compounds without a hit are left out; they make up all but 2.4% or so of the library.
D2 antag = antagonists of human D2 dopamine receptor; P14416; 340,000 tested, 2% active; HEK293 TREx D2 cells, calcium flux, dopamine EC80; AID 485344; inhibition, % at 10 µM; in the data active = inhibition above about 30%; inactive = below that, where a call was filed; also: 0% is about no effect
Target sequence (P14416 whole entry, looked up): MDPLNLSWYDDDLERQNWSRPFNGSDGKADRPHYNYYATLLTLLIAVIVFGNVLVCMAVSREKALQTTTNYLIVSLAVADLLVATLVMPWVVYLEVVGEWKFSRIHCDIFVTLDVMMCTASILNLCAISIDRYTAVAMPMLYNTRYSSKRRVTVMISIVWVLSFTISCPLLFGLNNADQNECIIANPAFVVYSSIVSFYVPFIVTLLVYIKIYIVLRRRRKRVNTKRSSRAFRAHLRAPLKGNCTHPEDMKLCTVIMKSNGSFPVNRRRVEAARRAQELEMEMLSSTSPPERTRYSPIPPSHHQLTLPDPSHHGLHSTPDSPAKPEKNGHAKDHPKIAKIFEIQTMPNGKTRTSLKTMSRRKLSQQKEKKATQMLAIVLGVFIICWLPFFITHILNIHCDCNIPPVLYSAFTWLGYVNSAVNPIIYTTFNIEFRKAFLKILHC
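Read-out: kinetic calcium fluorescence (1 cycle/s) in inducible HEK293 T-REx D2 cells after an EC80 dopamine addition that followed 180 s compound preincubation. Loss of the dopamine response indicates antagonism.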
D2 PAM-1 = human D2 receptor positive allosteric modulation; DiscoveRx D2 beta-arrestin cells, luminescence, 90 min; 100% = 57 uM dopamine signal; potentiation, % (no concentration beside the values); 360,000 tested, 0.23% active; in the data active = potentiation above about 50%
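PathHunter beta-arrestin assay in DiscoveRx D2 cells. Compounds were added with an EC20 of dopamine (50 nM final) for 90 min at 37 deg C. Luminescence was read 1 h after detection reagent, with 57 uM dopamine as the EC100 control.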
D2 PAM-2 = positively modulates the human D2 dopamine receptor allosterically | P14416 | HEK293 T-REx D2, calcium flux, EC20 dopamine potentiation | 340,000 tested, 0.34% active | potentiation, % at 10 µM;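 active = potentiation over 3 SD above the plate norm, cut at about 30% in these data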; also: 0% is about no effect
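Using a no-wash calcium dye in inducible, force-coupled HEK293 Trex cells expressing D2, we tracked fluorescence each second for 180 s after compound, then for 180 s after EC20 dopamine to detect augmented signalling.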
D2 ag-1 = activates the human D2 dopamine receptor; activation, % (concentration not given with the values); DiscoveRx PathHunter D2 beta-arrestin, luminescence, 90 min; 100% = 57 uM dopamine signal; 360,000 tested, 0.084% active; AID 624465; in the data active = activation above about 40%
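DiscoveRx PathHunter D2 beta-arrestin cells (2,100/well) attached overnight, then compound-stimulated 90 min at 37 C in HBSS/10 mM HEPES/0.1% Tween-20 buffer; beta-galactosidase complementation read by luminescence after 1 h at ambient temperature. Dopamine 57 uM final (EC100) as control.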
D2 ag-2 = D2 dopamine receptor (human) agonism; P14416; HEK293 T-REx D2 cells, calcium flux agonist mode; activation, % at 2 µM; 340,000 tested, 0.53% active;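 active = activation over 3 SD above normal in the single-dose calcium agonist read, cut at about 30% in these data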; also: 0% is about no effect
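Tetracycline-induced HEK293 Trex cells with D2 receptor force-coupled to calcium signaling, plated overnight at 30 C and loaded with no-wash calcium dye. Calcium flux read kinetically for 180 s after compound addition; responses flag agonists.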
* marks the source's active call; other numbers are inactive results; . = not tested or not shown.

SMILES | D2 antag | D2 PAM-1 | D2 PAM-2 | D2 ag-1 | D2 ag-2
CN(C(=O)c1cccc(NC(=O)Cc2ccc(NC(=O)C3CCN(C(=O)c4ccccc4)CC3)cc2)c1)C1CCC1 | . | 6.5 | . | 3.9 | .
COc1cccc(NC(=O)CCc2nc(-c3cc(OC)c(OC)c(OC)c3)no2)c1 | . | . | -7.0 | . | -0.8
CN1C(C(=O)NCCc2cccs2)CC2Cn3c(nc4cc(Cl)c(Cl)cc43)C21 (stereo unspecified) | 47.5* | -16.8 | 0.4 | 2.9 | 0.8
COc1ccc(C2C=C(c3ccccc3)Nc3nc(NS(=O)(=O)c4ccccc4)nn32)cc1 (stereo unspecified) | . | . | 6.2 | . | -0.4
CC(C)CNC(=S)NC1CC2CCC(C1)N2Cc1ccccc1 (stereo unspecified) | 89.9* | -22.7 | -15.9 | -0.7 | 0.5
OCCN1CCN(CCCN2c3ccccc3Sc3ccc(C(F)(F)F)cc32)CC1 | 59.7* | . | . | . | .
O=c1cc(-c2ccccc2)oc2cc(OCc3ccccc3)cc(O)c12 | 50.7* | -8.2 | -8.0 | 1.8 | 0.9
S=C(NCCc1ccccc1)NC1CC2CCC(C1)N2Cc1ccccc1 (stereo unspecified) | 62.7* | -23.0 | -28.1 | -9.5 | 0.2
O=C(Nc1ccc(F)cc1)c1ccc(-n2cnc3cccnc32)cc1 | . | . | 4.7 | . | 0.4
COc1ccc(C(CNC(=O)c2cccc(S(=O)(=O)N3CCCC(C)C3)c2)N(C)C)cc1 (stereo unspecified) | 76.4* | -6.0 | -33.8 | 0.9 | -0.2
CC1CCCN(CCOc2ccc(Br)cc2)C1 (stereo unspecified) | 62.9* | -18.8 | -28.9 | 0.0 | -0.2
CCN(CC)C(=O)C1CCCc2c1[nH]c1ccc(Cl)cc21 (stereo unspecified) | -5.9 | -0.3 | -5.5 | -3.2 | -0.7
CC(C)(C)c1ccc(OCC(=O)N/N=C/c2cc(Br)ccc2OC(=O)c2ccco2)cc1 | 34.0* | -10.7 | 0.0 | -8.1 | 0.8
CCC1(C)N=C(N)Nc2nc3cc(C)c(C)cc3n21 (stereo unspecified) | 35.4* | -26.2 | -9.8 | 0.2 | -0.6
COc1cc(/C=C(\C#N)c2nc3ccccc3c(=O)[nH]2)cc(OC)c1OC | . | . | -4.1 | . | .
NNC(=O)CNS(=O)(=O)c1ccc([N+](=O)[O-])cc1 | 49.1* | 15.4 | 8.4 | 7.0 | 2.1
CCN1CCc2c(C#N)c(NCc3ccccc3)nc(N(CC)CC)c2C1 | 45.8* | -37.3 | -7.8 | -1.6 | 2.6
Cc1cc(C)cc(NC(=O)N2CCC3(CC2)Oc2ccccc2C(=O)N3Cc2ccccc2F)c1 | . | . | 6.8 | . | 0.8
COc1cc(C)c(CN2CCC(Cc3ccccc3)CC2)cc1C | . | -6.5 | -19.2 | -5.0 | .
CC(=O)c1cccc(NC(=O)NCCc2c[nH]c3ccccc23)c1 | -5.6 | -9.8 | -6.1 | -1.2 | -0.7
Cn1c(=O)oc2cc(S(=O)(=O)NC(Cc3ccccc3)C(=O)NCc3ccccc3Cl)ccc21 (stereo unspecified) | . | . | 15.1 | . | 0.7
CCS(=O)(=O)N1CCc2cc(C(=O)Nc3cccc(C)c3C)ccc21 | . | . | -3.0 | . | 6.2
COc1ccc(C2=NOC(C(=O)NC(C)(C)C)C2)cc1 (stereo unspecified) | -11.3 | -1.3 | 2.3 | -3.3 | 0.9
Cc1ccc(-n2c(=O)c3c(cnn3C)n(CC(=O)Nc3ccc(C)cc3C)c2=O)cc1 | . | . | 17.4 | . | 0.3
CCOc1ccc2oc(C(=O)NC3CCN(Cc4ccccc4)CC3)c(C)c2c1 | -12.3 | -14.4 | -17.3 | -4.9 | -0.4
SMILES | D2 antag | D2 PAM-1 | D2 PAM-2 | D2 ag-1 | D2 ag-2
CCN(CC)CCCNC(=O)C(C)Sc1nc(-c2ccccc2)cc(C(F)(F)F)n1 (stereo unspecified) | 31.2* | -10.5 | -8.3 | -2.7 | -0.2
O=c1oc(-c2ccccc2Cl)nc2ccsc12 | 30.5* | -12.9 | 13.2 | -10.0 | 1.4
CN(C)c1ccc(-c2nc(-c3ccco3)no2)cc1[N+](=O)[O-] | . | . | -1.4 | . | 1.0
COc1cc(NC(=O)CSc2nc3nc(C)c(Cc4ccc(C)cc4)c(C)n3n2)cc(OC)c1 | . | . | 0.1 | . | -0.5
N#Cc1c(N2CCN(C(=O)c3ccco3)CC2)nc(-c2ccccc2)c2c1CCCC2 | 31.7* | -12.1 | 2.1 | -3.6 | 1.0
COc1ccc(CCNC(=S)NC2CCN(Cc3ccccc3)CC2)cc1OC | 31.6* | -12.6 | -37.2 | -0.9 | -0.1
O=C(CCn1ccc2cc(S(=O)(=O)N3CCCC3)ccc21)NCc1cccc(Br)c1 | . | . | 5.1 | . | -3.5
CCOC(=O)c1cc(-c2ccccc2)n(CCCC(=O)Nc2cc(C)ccc2OC)c1C | . | . | 10.7 | . | .
CN(CCCNC(=O)c1cccn2c(=O)c3ccccc3nc12)Cc1ccccc1 | 31.0* | -20.4 | -20.7 | -3.4 | 0.3
COC(=O)c1ccc(C(=O)OC)c(NC(=O)N2CC3CCCN3c3ccccc32)c1 (stereo unspecified) | . | . | 12.9 | . | -0.2
O=C(NC1CC(=O)N(c2cccc(F)c2)C1)C(c1ccccc1)c1ccccc1 (stereo unspecified) | . | . | -4.8 | . | 0.3
CCCCN1/C(=C/c2ccc3ccccc3[n+]2CC)Sc2ccccc21 | 16.1 | -4.9 | -3.9 | 1.6 | 13.7
COc1ccc(OC)c(NC(=O)CCN2CCN(c3ccccc3OC)CC2)c1 | 71.9* | -79.3 | -19.8 | -2.2 | 13.8
COc1ccc(-c2c(C)[nH]n3c(=O)c(Cc4ccccc4)c(C)nc23)cc1 | 31.2* | -40.0 | -24.3 | -2.5 | 1.3
COc1ccccc1N1CCN(CCCCOc2c(OC)cccc2OC)CC1 | 78.4* | -37.4 | -27.6 | 1.0 | 18.5
COc1ccc(OC)c(C(=O)NC(CC(N)=O)c2ccc(N3CCN(c4ccccn4)CC3)c([N+](=O)[O-])c2)c1 (stereo unspecified) | 31.7* | -8.6 | -1.0 | 1.9 | -1.1
COc1ccc(C)cc1NC(=O)NCc1ccc(F)cc1 | 52.8* | -22.3 | -20.3 | -5.7 | -0.7
Cc1ccc(NC(=O)COC(=O)c2ccc(CN3CCCC3=O)cc2)c(Cl)c1 | 34.8* | 11.0 | -0.1 | 7.3 | 0.3
COC(=O)c1ccccc1NC(=O)Cn1cc(S(=O)(=O)Cc2ccccc2F)c2ccccc21 | . | . | 1.3 | . | 0.2
O=C(Nc1c(Cl)cccc1Cl)c1cccc2c1C(=O)N(C1CCCCC1)C2 | . | . | 19.1 | . | -0.3
CC(Sc1nccn1C)C(=O)Nc1ccc(Cl)cn1 (stereo unspecified) | 48.9* | -6.1 | -2.4 | 4.5 | 0.2
